# The list is not random: actives were taken first. Their share in the collection is about 18%.
# DT40 TDP1 CPT – DT40-hTDP1 cell growth loss with CPT; chicken DT40 Tdp1-/-;hTDP1 cells + 20 nM CPT, ATP luminescence, 48 h; Potency, µM (highest dose often 46.2 µM), for the others: at the highest dose activity change, negative = growth inhibition, most hits filed as inhibitors; 12% of 420,000 active; AID 686979; further: potency means the concentration at half of the fitted maximal effect; nearly all actives have a fitted effect of over 55% in size
#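 Chicken DT40 Tdp1-/- cells stably complemented with human TDP1 were seeded at 400 cells/well in medium containing 20 nM camptothecin, exposed to pin-transferred compounds, and grown at 37 °C for at least 48 hr. Viability was read as ATP luminescence.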
# IL-1B inflam inh – blocks inflammasome-driven IL-1 beta release; THP-1 LPS/ATP IL-1B secretion, AlphaLISA, 16 h; hits give low values; activity change, % at 57.5 µM; 4.7% of 360,000 active; in the data active means activity change below about -50%; inconclusive means mostly about -30% to -49%
#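 Secreted IL-1B measured by AlphaLISA bead assay after 16 h compound exposure of THP-1 cells; compounds (final up to 57.5 uM) added 1 h before LPS (250 ng/mL) and ATP (1.25 mM) stimulation; lower signal means less secretion.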
# LDHA inh – inhibitors of human lactate dehydrogenase A. P00338. purified LDHA, NADH/diaphorase-resazurin fluorescence; hits give low values. activity change, % (values are at about 110 or 230 µM). 0.15% of 480,000 active. AID 1347041; in the data active means activity change below about -30%; inconclusive means mostly about -25% to -30%;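 further: plate controls were DMSO wells for no effect and wells without enzyme for full effect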
#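 Enzyme activity of human lactate dehydrogenase 5 (2 nM; 0.06 mM NADH, 0.2 mM pyruvate, 5 min, RT) is measured via a resazurin/diaphorase fluorescence readout of residual NADH.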
# TDP1 cell noCPT – qHTS for Inhibitors of human tyrosyl-DNA phosphodiesterase 1 (TDP1): qHTS in cells in absence of CPT. 15% of 420,000 active. Potency, µM (doses to about 46.2 µM), for the others: at the top dose activity change, negative = growth inhibition, usual class: inhibitors. DT40 Tdp1-/- hTDP1 cells, no CPT, ATP luminescence, 48 h; further: potency means the concentration at half of the fitted maximal effect; nearly all actives have a fitted effect of over 55% in size
#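 Cells were dispensed at 400 per well, compounds added by pin tool, plates incubated ≥48 hr at 37 °C, then CellTiter-Glo added for 30 min at room temperature before luminescence reading. Line: DT40 Tdp1-/- complemented with hTDP1; camptothecin omitted.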
# RORgamma inh – inhibitors of mouse ROR gamma transcriptional activity. P51450. Drosophila S2 Gal4-RORgamma UAS-luciferase reporter, 20 h. Potency, µM (series often up to 53.6 µM), for inactives: at the top dose activity change, negative = inhibition, actives largely listed as inhibitors. 5.4% of 310,000 active. AID 2551; further: potency means the concentration at half of the fitted maximal effect; nearly all actives have a fitted effect of over 60% in size
# Target sequence (P51450 whole entry, looked up, the tested form may be a part): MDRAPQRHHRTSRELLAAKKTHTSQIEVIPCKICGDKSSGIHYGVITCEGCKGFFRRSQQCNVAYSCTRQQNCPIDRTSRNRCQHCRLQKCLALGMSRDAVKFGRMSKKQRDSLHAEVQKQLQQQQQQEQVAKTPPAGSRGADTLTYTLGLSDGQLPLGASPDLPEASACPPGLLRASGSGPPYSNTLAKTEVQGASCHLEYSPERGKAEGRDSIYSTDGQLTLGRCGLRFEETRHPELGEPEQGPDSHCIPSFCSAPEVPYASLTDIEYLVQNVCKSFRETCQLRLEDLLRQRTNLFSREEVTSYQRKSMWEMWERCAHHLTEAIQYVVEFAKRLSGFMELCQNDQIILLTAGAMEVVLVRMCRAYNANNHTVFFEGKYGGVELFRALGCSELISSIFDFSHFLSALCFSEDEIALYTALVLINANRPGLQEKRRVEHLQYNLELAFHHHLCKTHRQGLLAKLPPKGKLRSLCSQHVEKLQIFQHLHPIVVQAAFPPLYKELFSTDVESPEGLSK
#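 Stable Schneider cell line, Gal4 DNA-binding domain fused to ROR gamma, UAS-luciferase. Cmpd 1 hr RT → CuSO4 700 uM final → 20 hr RT → luciferase reagent 10 min → luminescence.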
# VP16 counter – inhibits Gal4-VP16 luciferase reporter, ROR gamma counter-screen; Drosophila S2 Gal4-VP16 UAS-luciferase, luminescence, 20 h; Potency, µM (highest dose often 53.6 µM), for inactives: at the top dose activity, negative = inhibition, hits mostly inhibitors; 3.5% of 310,000 active;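 further: Gal4-VP16 expression switched on by copper sulfate through the metallothionein promoter; potency means the concentration at half of the fitted maximal effect; nearly all actives have a fitted effect of over 50% in size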
# The depositor's hits bear a star; i = inactive; ? = inconclusive; nt = not tested or not shown; ! = not confirmed by another sample; [ ] = remark or other dose. Unless noted, the call rests on the fitted dose curve; in most records, active means well fitted curve in the direction sought with a large enough effect; inconclusive means small, poorly fitted or top-dose-only effect, or another doubt; inactive means no such curve, though single readings can be large; an effect the other way counts as inactive or inconclusive. Unless noted, on the % scale 0 is the no-effect control and ±100 the full control effect.
SMILES,DT40 TDP1 CPT,IL-1B inflam inh,LDHA inh,TDP1 cell noCPT,RORgamma inh,VP16 counter
CC(C(=O)NCc1ccccc1Cl)N(c1ccccc1)S(C)(=O)=O (stereo not drawn),nt,nt,3.9,nt,nt,nt
O=C(CCCc1nc2ccccc2s1)N1CCN(S(=O)(=O)c2cccs2)CC1,?,37.9,-4.2,-28.3%,43.7%,-5.2%
O=S(=O)(c1ccccc1)n1nc(NCc2ccccc2)nc1NCc1ccccc1,nt,nt,1.3,nt,nt,nt
COCCn1cnnc1SCc1cccc(Cl)c1,nt,nt,8.8,nt,nt,nt
COc1cccc(-c2cc(NC=O)c3ncc(-c4cc(OC)c(OC)c(OC)c4)n3c2)c1,0.517µM*,106.0,-3.2,0.581µM*,nt,nt
CCN1CCCc2cc(CN(CCN3CCOCC3)C(=S)Nc3cc(F)cc(F)c3)ccc21,?,-13.4,-1.2,20.6µM*,7.08µM*,0.9%[10 µM]
COc1cccc(/C=C2\Oc3cc(OS(=O)(=O)c4ccccc4)ccc3C2=O)c1,nt,nt,3.5,nt,nt,nt
COc1cccc(-c2nn(-c3ccc(F)cc3)cc2C(=O)NCC2CCCO2)c1 (stereo not drawn),23.1µM*,-8.7,-2.6,23.1µM*,nt,nt
CCOc1ccc(S(=O)(=O)N2CCN(c3ccc(NCc4ccccc4)nn3)CC2)cc1,nt,nt,-0.6,nt,nt,nt
Cc1ccc(NC(=S)Nc2ccc(OC(F)F)c(Cl)c2)cc1F,?,-95.0*,-6.8,?,?,?
COc1ccc(N2CCN(C(=O)CCN3C(=S)NC(C)(C)CC3C)CC2)cc1 (stereo not drawn),12.3%,11.2,5.0,-20.5%,11.2µM*,-5.5%
N#C/C(=C\c1c[nH]c2ccccc12)C(=O)Nc1ncc(Cc2ccc(Cl)cc2Cl)s1,?,-60.7*,-7.7,16.4µM*,1.41µM*,2.24µM*
COc1ccc(CCc2cc(OC)c(OC)c(OC)c2)cc1,0.82µM*,36.2,-7.9,0.581µM*,nt,nt
O=C(OCC(=O)N1CCCC1)c1cn(-c2ccccc2)nc1-c1ccc(F)cc1,nt,nt,4.7,nt,nt,nt
COc1ccc(-c2nn(-c3ccccc3)cc2CNC(=O)c2cccc([N+](=O)[O-])c2)cc1,8.6%,?,-7.4,-24.3%,?,8.91µM*
Cc1sc(NC(=O)Nc2ccccc2)c(C(N)=O)c1C,?,-76.0*,0.3,-23.7%,-11.3%,?
CNC(=S)N(Cc1ccc2c(c1)OCO2)C1CC(=O)N(c2ccc(F)cc2)C1=O (stereo not drawn),?,25.4,-1.8,20.6µM*,1.6%,6.4%
O=C(CCc1ncc(-c2ccc(F)cc2F)o1)NCc1ccc2c(c1)OCO2,nt,nt,5.7,nt,nt,nt
Cn1c(CSc2ccccc2)c(C#N)c2ccccc21,-3.5%,-15.0,3.8,-27.1%,-10.1%,-10.5%
O=C(/C=C/c1ccccc1)NC(=S)NNC(=O)c1cnccn1,3.26µM*,34.5,0.8,5.8µM*,-2.0%,-3.9%
O=C(Nc1ccc(OC(F)F)c(Cl)c1)c1ccccn1,?,-3.6,-8.1,?,?,21.8%
CC(=O)C1=C(C)NC(SCc2cccc([N+](=O)[O-])c2)=C(C#N)C1c1ccco1 (stereo not drawn),?,-65.8*,1.9,?,33.5%,8.2%
C[C@@H]1CN([C@@H](C)CO)S(=O)(=O)c2ccc(Br)cc2O[C@H]1CN(C)C(=O)C1CCCCC1,25.9µM*,-29.9,-9.4,16.4µM*,nt,nt
Cc1ccc2c(c1)nnn2C1CCN(CC(=O)Nc2ccc(F)cc2)CC1,?,?,-4.8,20.6µM*,1.6%,3.2%
Cc1nc(Sc2ccccc2)c(C#N)cc1-c1ccccc1,-27.7%,-5.1,-1.1,-12.2%,42.0%,-11.7%
SMILES,DT40 TDP1 CPT,IL-1B inflam inh,LDHA inh,TDP1 cell noCPT,RORgamma inh,VP16 counter
CCOCCCNC(=O)C(c1ccc(Cl)cc1)N(Cc1ccc2c(c1)OCO2)C(=O)c1ccc(NC(C)=O)cc1 (stereo not drawn),?,nt,0.8,?,nt,nt
Cn1c(N)c(C(=O)COC(=O)c2cc(C3CC3)nc3ccccc23)c(=O)n(Cc2ccccc2)c1=O,-27.5%,2.2,-5.4,-24.6%,14.3%,-6.0%
C=C1C(=O)C=C[C@]2(C)C[C@@H]3OC(=O)[C@](C)(O)[C@H]3C[C@@H]12,1.84µM*,-110.1*,4.9,1.3µM*,?,?
Cc1[nH]c(=O)[nH]c(=O)c1CCC(=O)Nc1nccs1,nt,nt,-3.1,nt,nt,nt
COc1ccc2c(c1)C1NC(=S)N[C@@](C)(O2)C1C(=O)Nc1ccccc1 (stereo partly drawn),-29.0%,-11.5,-3.2,?,-19.2%,-6.2%
CC(=O)Nc1cc(-c2cccc(N)c2)cn2c(-c3ccccc3)cnc12,18.4µM*,-3.7,0.8,?,nt,nt
COc1cccc(Nc2ncc3ncc(=O)n(C[C@H]4CCCO4)c3n2)c1,?,nt,nt,?,-32.6%,11.2µM*
CCc1nc2ccccc2nc1N1CCN(S(=O)(=O)c2ccccc2)CC1,?,-90.1*,-1.2,16.4µM*,?,-25.1%
Cc1ccc(C)c(OCc2nc3ccccc3n2C)c1,?,nt,-3.8,?,nt,nt
CCOc1ccc(N2C(=O)CC(Sc3nc(C)cc(C)n3)C2=O)cc1 (stereo not drawn),-20.0%,35.7,-9.2,1.3%,0.1%[10 µM],3.4%
CCOc1cc(/C=N/NC(=O)c2cc(-c3cccc(OC)c3)nc3ccccc23)ccc1O,8.2µM*,-8.8,-12.5,1.3µM*,nt,nt
O=C(C1CCCN(S(=O)(=O)c2cccc3nsnc23)C1)N1CCc2ccccc21 (stereo not drawn),?,-0.4,-2.6,23.1µM*,?,-13.7%
Cc1cccc(Nc2ccc(S(=O)(=O)N3CCOCC3)cc2[N+](=O)[O-])c1,?,-24.0,-2.3,-24.8%,nt,nt
O=C1C2ON(c3ccccc3)C(c3cccnc3)C2C(=O)N1c1ccccc1 (stereo not drawn),7.0%,1.4,-2.8,10.9%,2.7%,1.6%
O=S(=O)(NCCC1=CCCCC1)c1cccc(Br)c1,?,2.4,4.7,18.4µM*,nt,nt
CN(Cc1cccc(Cl)c1Cl)C(=O)CCNC(=O)Nc1ccccc1,nt,nt,0.4,nt,nt,nt
CC(OC(=O)c1cnc(Cl)c(Cl)c1)C(=O)NCc1ccccc1 (stereo not drawn),?,-87.2*,-12.3,2.6%,nt,nt
COc1ccc(NC(=O)c2ccc3c(c2)sc2nc(-c4ccc(OC)cc4)cn23)cc1,-5.5%,nt,-3.2,-4.3%,nt,nt
COc1cc(NS(=O)(=O)c2ccc(-c3cnc(C4CC4)o3)cc2)cc(OC)c1OC,nt,nt,14.7,nt,nt,nt
Cc1cc(O)c2c(CN3CCN(Cc4ccccc4)CC3)cc(=O)oc2c1,?,-18.7,-31.3*!,14.6µM*,9.3%,2.5%
CCCCC1=CC2=C(c3ccco3)C(=O)C(C)(OC(=O)c3ccc(OC)cc3)C(=O)C2=CN1C1CCCCC1 (stereo not drawn),4.61µM*,-13.7,1.0,4.61µM*,38.4%,-5.1%

# Screening results from PubChem.
